Experimental data from PubChem BioAssay (NCATS).
Results filed as inconclusive are left out. Active and inactive are the calls of the source. Calls follow the shape of the dose curve; as a rule, active = well fitted curve in the direction sought with a large enough effect; inconclusive = small, poorly fitted or top-dose-only effect, or another doubt; inactive = no such curve, though single readings can be large; an effect the other way counts as inactive or inconclusive.

Experiments:
[1] = qHTS assay for measurement of the activity of small molecule inhibitors on Zika virus induced Caspase-3 activity in human iPSC derived neural progenitor cells (hNPCs) (AID 1224857); also: nearly all actives have a fitted effect of over 65% in size
Summary of the method: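 Percent inhibition of virus-induced caspase-3/7 luminescence (Caspase-Glo), scaled between uninfected cells and Zika-infected cells. hNPCs received compound 1 hr before ZIKV at 2 FFU/cell, with 6 hours infection at 37 C.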

[2] = qHTS assay for measurement of the activity of small molecule inhibitors on Zika virus induced Caspase-3 activity in human astrocytoma cells (AID 1224859)
Summary of the method: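 Luminescent caspase-3/7 read-out (30 min reagent, room temperature) in human SNB-19 cells infected 6 h with ZIKV (2 FFU/cell) after 1 h compound pre-incubation; Data were normalised to uninfected and infected wells.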

[3] = qHTS assay to identify small molecule inhibitors of chordoma cells - UCH-1 (AID 1259355); also: nearly all actives have a fitted effect of over 55% in size
Summary of the method: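 Cells (800/well) were seeded and left overnight at 37 C, 5% CO2, then treated with drugs at 15 concentrations plus a combination mix of auranofin, camptothecin, doxorubicin, rubitecan and topotecan. Viability after 48hr was read by CellTiter-Glo luminescence.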

[4] = qHTS assay to identify small molecule inhibitors of chordoma cells - UCH-2 (AID 1259356); also: series mostly up to about 46 µM

Measured: Potency

CCCCN1CCCC1C(=O)Nc1c(C)cc(C)cc1C (configuration not stated)
inactive: all assays above

CC(Cc1cccc(C(F)(F)F)c1)NCCOC(=O)c1ccccc1 (configuration not stated)
inactive: all assays above

Oc1c(Cl)cc(Cl)cc1Sc1cc(Cl)cc(Cl)c1O
inactive: all assays above

CCN(CC)CCOC(=O)C(c1ccccc1)C1CCCCC1 (configuration not stated)
inactive: all assays above

CCCn1c(=O)[nH]c(=O)c2[nH]cnc21
inactive: all assays above

C[N+]1(CCCCC[N+]2(C)CCCC2)CCCC1
inactive: all assays above

CC(C)NC[C@@H](O)COc1cccc2ccccc12
inactive: all assays above

CCC(NC(C)C)C(O)c1ccc(O)c(O)c1 (configuration not stated)
inactive: all assays above

C1CCc2nnnn2CC1
inactive: all assays above

NCCc1ccn[nH]1
inactive: all assays above

O=C(N/N=C/c1ccccc1O)c1ccncc1
inactive: all assays above

CCN(CCCc1ccccc1)CCCc1ccccc1
inactive: all assays above

CC(=O)Oc1ccc2c(c1)CC[C@@H]1[C@@H]2CC[C@]2(C)[C@@H](O)CC[C@@H]12
inactive: all assays above

CCCCCCc1ccc(O)cc1O
inactive: all assays above

Nc1cc(Cl)c(NC2=NCCN2)c(Cl)c1
inactive: all assays above

C[C@@H]1CN(CCCn2c3ccccc3c3ccccc32)C[C@H](C)N1
inactive: all assays above

CC(=O)Nc1c(I)cc(I)c(C(=O)O)c1I
inactive: all assays above

COC1=CC(=O)C[C@@H](C)[C@]12Oc1c(Cl)c(OC)cc(OC)c1C2=O
inactive: all assays above

CCCSS/C(CCO)=C(\C)N(C=O)Cc1cnc(C)nc1N
inactive: all assays above

CC(=O)O[C@H]1C[C@@H]2CC[C@@H]3[C@H](CC[C@@]4(C)[C@H]3C[C@H]([N+]3(C)CCCCC3)[C@@H]4OC(C)=O)[C@@]2(C)C[C@@H]1[N+]1(C)CCCCC1
inactive: all assays above

CCCCCCCCCCCCCCNCCO
inactive: all assays above

C#C[C@]1(OC(C)=O)CC[C@H]2[C@@H]3CCC4=C[C@@H](OC(C)=O)CC[C@@H]4[C@H]3CC[C@@]21C
inactive: all assays above

O=C(CCN1CCC(c2ccccc2)C1)c1ccc2c(c1)OCCO2 (configuration not stated)
inactive: all assays above

CCOC(=O)/C=C(C)/C=C/C=C(C)/C=C/c1c(C)cc(OC)c(C)c1C
inactive: all assays above

Cc1c(F)c(N2CCNC(C)C2)cc2c1c(=O)c(C(=O)O)cn2C1CC1 (configuration not stated)
inactive: all assays above

COc1cc(N)c(Cl)cc1C(=O)NC1CCN(CCCOc2ccc(F)cc2)CC1OC (configuration not stated)
inactive: all assays above

O=C(OCCOCCO)c1ccccc1Nc1cccc(C(F)(F)F)c1
inactive: all assays above

C[C@H]1[C@H](NC(=O)/C(=N/OC(C)(C)C(=O)O)c2csc(N)n2)C(=O)N1S(=O)(=O)O (stereo in doubt)
inactive: all assays above

CCCCC1=NC2(CCCC2)C(=O)N1Cc1ccc(-c2ccccc2-c2nn[nH]n2)cc1
inactive: all assays above

CCOC(=O)OC(C)OC1=C(C(=O)Nc2ccccn2)N(C)S(=O)(=O)c2ccccc21 (configuration not stated)
inactive: [1] | [2] | [4]

CC(O)C(=O)O (configuration not stated)
inactive: [1] | [2] | [4]

COC(=O)[C@H]1[C@H]2C[C@H]3c4[nH]c5ccccc5c4CCN3C[C@H]2CC[C@@H]1O
inactive: [1] | [2] | [4]

CN1CCN(C(c2ccccc2)c2ccccc2)CC1
inactive: [1] | [2] | [4]

Cc1cc(O)c(C(C)C)cc1Cl
inactive: [1] | [2] | [4]

CCCC1O[C@@H]2C[C@H]3[C@@H]4CCC5=CC(=O)C=C[C@]5(C)[C@H]4[C@@H](O)C[C@]3(C)[C@]2(C(=O)CO)O1 (some centres not stated)
inactive: [1] | [2] | [4]

CN(C)CC/C=C1\c2ccccc2Sc2ccc(Cl)cc21
inactive: [1] | [2] | [4]

N[C@H](Cc1c[nH]c2ccccc12)C(=O)O
inactive: [1] | [2] | [4]

CNCC[C@@H](Oc1ccccc1C)c1ccccc1
inactive: [1] | [2] | [4]

COc1ccc(C2C(=O)c3ccccc3C2=O)cc1
inactive: [1] | [2] | [4]

CN(C)C(=S)SC(=S)N(C)C
inactive: [1] | [2] | [4]

CC(C)=CCC1C(=O)N(c2ccccc2)N(c2ccccc2)C1=O
inactive: [1] | [2] | [4]
